Structures are written as SMILES. Records with an inconclusive call do not appear. A number with no mark means an inactive call. Activity calls are given as the source filed them. Calls follow the shape of the dose curve; as a rule, active = well fitted inhibition curve with a large enough effect in the repeat runs; inconclusive = weak or mixed curves; inactive = no such curve, though single readings can be large or run the other way.
% is scaled to controls: 0 for no effect and ±100 for the full control effect; potency is read from the fitted curve at half-maximal effect.

In the assay the target is Estrogen receptor (Homo sapiens) (UniProt P03372). Briefly: qHTS assay to identify small molecule antagonists of the estrogen receptor alpha (ER-alpha) signaling pathway using the BG1 cell line in the presence of 0.1 nM 17-beta-estradiol (AID 1259244). Also: nearly all actives have a fitted effect of over 50% in size. To be noted: VM7Luc4E2 (BG1) ERE-luciferase, antagonist mode, 0.1 nM E2, 22 h; series mostly up to 92.4 µM; activity change, negative = inhibition: at the top concentration. An excerpt: National Center for Advancing Translational Sciences [NCATS]
Chain of Estrogen receptor (Homo sapiens) (P03372 whole entry, looked up): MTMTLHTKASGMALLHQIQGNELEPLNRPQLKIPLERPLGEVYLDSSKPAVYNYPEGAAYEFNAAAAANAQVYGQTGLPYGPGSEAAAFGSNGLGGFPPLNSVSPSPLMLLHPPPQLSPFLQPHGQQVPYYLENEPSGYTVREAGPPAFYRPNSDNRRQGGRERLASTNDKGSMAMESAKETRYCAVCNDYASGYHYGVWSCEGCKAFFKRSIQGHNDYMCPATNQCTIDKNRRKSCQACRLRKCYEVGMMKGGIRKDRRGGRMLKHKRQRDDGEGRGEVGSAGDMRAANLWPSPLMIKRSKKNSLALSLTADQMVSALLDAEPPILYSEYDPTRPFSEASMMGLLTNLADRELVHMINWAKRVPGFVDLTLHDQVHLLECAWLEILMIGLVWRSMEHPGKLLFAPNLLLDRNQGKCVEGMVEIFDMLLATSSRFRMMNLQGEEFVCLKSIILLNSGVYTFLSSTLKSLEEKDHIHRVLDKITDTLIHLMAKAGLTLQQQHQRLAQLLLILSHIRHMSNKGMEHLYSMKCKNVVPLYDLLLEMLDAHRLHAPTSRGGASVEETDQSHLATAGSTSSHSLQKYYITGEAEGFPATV
NIH Chemical Genomics Center [NCGC]
U.S. Environmental Protection Agency [EPA]
National Institutes of Environmental Health Sciences [NIEHS]
National Toxicology Program [NTP]
U.S. Food and Drug Administration [FDA]
Estrogen receptor (ER), a member of the nuclear hormone receptor plays an important role in development, metabolic homeostasis and reproduction. Two subtypes of ER, ER-alpha and ER-beta, have similar expression patterns with some uniqueness in both types. Endocrine disrupting chemicals (EDCs) and their interactions with steroid hormone receptors like ER causes disruption of normal endocrine function. Therefore, it is important to understand the effect of environmental chemicals in ER signaling pathway. For identifying ER antagonists, VM7Luc4E2 cell line was used to screen against Tox21 compound libraries.
VM7Luc4E2 cell line (provided by Denison MS, University of California) endogenously express full-length ER-alpha and is stably transfected with a plasmid containing four estrogen responsive elements (ERE) upstream of a luciferase reporter gene. The current screening for identification of ER-alpha inhibitors against Tox21 compound libraries used lower concentration (0.1 nM) of 17beta-Estradiol as a stimulator.
Tox21 Assay Protocol Summary:
VM7Luc4E2 cells were cultured in phenol red free assay medium containing 10% charcoal stripped FBS for 5 days prior to the assay. The cells were dispensed at 4,000 cells/well in 4 uL of assay medium into white wall/solid-bottom 1536-well plates (Corning Life Sciences, Corning, NY) using a Multidrop Combi (ThermoFisher Scientific, Waltham, MA) dispenser. After the assay plates were incubated at 37C and 5% CO2 for 24 hr, 23 nL of compounds dissolved in DMSO, positive controls or DMSO only was transferred to the assay plates by a Pintool station (Kalypsys, San Diego, CA). The transfer of compounds was followed by the addition of 1 uL of 0.1 nM (final concentration) agonist (17beta-Estradiol)/assay medium using a Flying Reagent Dispenser (FRD, Aurora Discovery, San Diego, CA). The plates were incubated at 37C and 5% CO2 for 22 hr. For luciferase reporter gene assay, 4 uL of ONE-Glo reagent (Promega Corporation, Madison, WI) was added to each well using the FRD and after 30 min incubation at room temperature luminescence intensity was measured using ViewLux plate reader (PerkinElmer, Shelton, CT).
Regarding `CC1=CP(=O)(c2ccccc2)CC1` (stereo not given), the “activity change, negative = inhibition” value was -1.79%. Turning to `C/C=C/C(=O)Oc1c(CCCCCC(C)C)cc([N+](=O)[O-])cc1[N+](=O)[O-]`, the Potency is 4.33 µM (active). For `c1cc(OCC2CO2)cc(OCC2CO2)c1` (stereo not given), the Potency was 48.2 µM (active). Take `CCOC(=O)[C@@](C)(N)Cc1ccc(O)c(O)c1`: the “activity change, negative = inhibition” value was -1.04% [at 42.5 µM]. On to `COc1cccc(O)c1`, for which the “activity change, negative = inhibition” value is -8.28%. Regarding `COc1ccc(C#N)cc1`, the “activity change, negative = inhibition” value was -10.2%. On to `COc1ccc2sc(C(=O)Nc3nnn[nH]3)c(OC(C)C)c2c1`, for which the Potency is 30.5 µM (active). On to `Cc1cc(=O)[nH]c(=O)[nH]1`, for which the “activity change, negative = inhibition” value is 12.2%. For `O=C(O)c1cccc(Cl)n1`, the “activity change, negative = inhibition” value was 5.32%. For `CCCCOc1ccc(C(=O)CCN2CCCCC2)cc1`, the “activity change, negative = inhibition” value is 39.7% [at 42.5 µM]. `O=Nc1ccc(NO)cc1`: the Potency was 50.5 µM (active). For `CCCCNc1c(C(=O)OCC)c(C)nc2c1cnn2CC`, the “activity change, negative = inhibition” value was -4.7% [at 42.5 µM]. For `CCN=C1C=CC(=C(c2ccc(N(CC)CC)cc2)c2ccc(N(CC)CC)cc2)c2ccccc21`, the Potency is 0.682 µM (active). For the compound `c1cc[nH]c1`, the “activity change, negative = inhibition” value is 3.98%.

With `Clc1cccnc1`, the “activity change, negative = inhibition” value was 16.8%. The same measure, in the same setting: the result for `CCOCN(C(=O)CS(=O)(=O)O)c1c(C)cccc1CC` reads -3.45%. In the case of `C=C(c1ccc(C(=O)O)cc1)c1cc2c(cc1C)C(C)(C)CCC2(C)C`, the Potency is 12.2 µM (active). Regarding `Cc1ccc2ccc3cccc4ccc1c2c34`, the “activity change, negative = inhibition” value was 30.1%. Turning to `CC(CN(C)C)CN1c2ccccc2CCc2ccccc21` (stereo not given), the “activity change, negative = inhibition” value is -7.17% [at 42.5 µM]. Same read-out and setting: next, `COc1cccc(CCc2ccccc2OCC(CN(C)C)OC(=O)CCC(=O)O)c1` (stereo not given): -0.0517% [at 42.5 µM].

`CCCCOC(=O)C(C)CC` (stereo not given): the “activity change, negative = inhibition” value was -2.95%. As to `CCCCCCCC(OC)OC`, the “activity change, negative = inhibition” value was 1.1% [at 42.5 µM]. In the case of `CCCSS/C(CCO)=C(\C)N(C=O)Cc1cnc(C)nc1N`, the “activity change, negative = inhibition” value was 10.2% [at 42.5 µM]. With `C/C=C/C(=O)C1=C(C)CCCC1(C)C`, the “activity change, negative = inhibition” value was -1.06%. Regarding `O=C1OC(=O)c2ccc3c4c(ccc1c24)C(=O)OC3=O`, the “activity change, negative = inhibition” value was 1.06%. On the same count and under the same terms, the result for `CCC(=O)OCCc1ccccc1` reads 14.5%; that for `CCc1cccc(CC)c1NC(=O)C(=O)O`, 5.75%.

Turning to `CC1CCCCC1`, the “activity change, negative = inhibition” value was 8.45%. For the compound `CC[N+](CC)(CC)Cc1ccccc1`, the “activity change, negative = inhibition” value is 1.24%. Consider `CCCCCCCC/C=C\CCCCCCCC(=O)OCCOC(=O)CCCCCCC/C=C\CCCCCCCC`, for which the “activity change, negative = inhibition” value was 0.559%. Still for that read-out and setting: next, `O=c1cccc[nH]1`: 8.39%; `COc1cc(C(=O)NS(=O)(=O)c2ccccc2C)ccc1Cc1cn(C)c2ccc(NC(=O)OC3CCCC3)cc12`: 0.995% [at 42.5 µM]; `CCC(=O)CC(C)CC` (stereo not given): 2.34% [at 0.349 µM]. Same read-out and setting: next, `CC(C(O)c1ccccc1)N(C)CCOC(c1ccccc1)c1ccccc1` (stereo not given): -22.8% [at 42.5 µM]. Same read-out and setting: the result for `O=C(O)Cc1ccc(OCCNC[C@H](O)c2ccccc2)cc1` reads 5.77% [at 42.5 µM]; that for `CCN(CC)CCOc1ccc(C(O)(Cc2ccc(Cl)cc2)c2ccc(C)cc2)cc1` (stereo not given), 1.64% [at 42.5 µM]. As to `ClC/C=C\CCl`, the “activity change, negative = inhibition” value is 0.411%. With `CCCCCCCCCCc1ccccc1`, the “activity change, negative = inhibition” value was 7.92%. As for `NC1(c2ccc(-c3nc4ccn5c(=O)[nH]nc5c4cc3-c3ccccc3)cc2)CCC1`, the “activity change, negative = inhibition” value is 0.278% [at 42.5 µM]. As to `CCCC(C)CCC(C)=O` (stereo not given), the “activity change, negative = inhibition” value was 1.54%.
